Screens: PubChem BioAssay, University of Kansas High Throughput Screening Laboratory
In the library only some 3.6% were active in any assay of this set; here they are far more common.
mHTT-CaM PPI inh: mHTT-calmodulin interaction abrogation; P42858; AlphaScreen His-mHTT/GST-CaM binding, luminescence; inhibition, % at 15 µM; actives 3.6% (n = 190,000);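 also: 0% = both proteins with DMSO and 100% = one protein alone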
Pf apPOL inh: Pf-apPOL DNA polymerase inhibition; actives 0.25% (n = 210,000); Recombinant Pf-apPOL, molecular beacon fluorescence, 1.5 h; inhibition, % at 10 µM
* = called active by the depositor; i = inactive; x = no result given; ! = not active in a repeat. Rule as the data show it: active = inhibition above about 50%; inactive = the rest.

SMILES	mHTT-CaM PPI inh	Pf apPOL inh
COc1cccc(C2=COC3(CCCN(C(=O)c4ccc(F)cc4)C3)C2)c1 (configuration not stated)	-18	-3
CC(=O)c1c(-c2ccccc2)c2cc(Cl)ccc2[nH]c1=O	32	-4
COc1cccc(OC(C)C(=O)O)c1 (configuration not stated)	-1	1
CSC1=C(C#N)C(c2ccccc2Cl)C(C(=O)Nc2ccccc2)=C(C)N1 (configuration not stated)	2	-3
N#CC1=C(N)Oc2n[nH]c(-c3ccccn3)c2C1c1ccc(F)cc1 (configuration not stated)	65*	5
O=C(CCn1c(SCc2ccccc2F)nc2ccccc2c1=O)N1CCCCC1	-2	-9
O=[N+]([O-])c1cc([N+](=O)[O-])c2cccnc2c1Nc1ccc(O)cc1	75*	0
Cc1cccc(-n2cnc(C(=O)Nc3ccccc3F)n2)c1	-2	-5
Cc1ccc(NC(NC(=O)c2cccc([N+](=O)[O-])c2)C(Cl)(Cl)Cl)c(C)c1 (configuration not stated)	62*	-2
CCOCCCNC(=O)N1CCC2(CC1)c1cccn1-c1ccc(C)cc1N2CC	93*	4
Cc1[nH]n(-c2ccccc2)c(=O)c1C=Nc1cc(Br)ccc1O	89*	1
CC(C)C(=O)N1CCc2c(c(C(=O)NCc3ccc4c(c3)OCO4)nn2C)C1	6	-14
CC1=NN(c2ccccc2)C(=O)/C1=C/c1cccc(Oc2ccccc2)c1	52*	3
COc1ccc2c(=O)cc(C(F)(F)F)oc2c1[N+](=O)[O-]	0	6
CC1CCN(S(=O)(=O)c2ccc(C(=O)Nc3nc(-c4ccccn4)cs3)cc2)CC1	98*	-3
COc1cccc(Oc2coc3cc(OC(=O)C(C)C)ccc3c2=O)c1	31	-6
O=C(O)c1cccc(NC2=CC(=NS(=O)(=O)c3ccc(F)cc3)c3ccccc3C2=O)c1	45	17
COc1ccccc1C(=O)N1CCC2(CC1)NC(=O)N(Cc1ccc(F)cc1)C2=O	9	-3
COc1ccc(C2CC(c3ccc(Br)cc3)Nc3ncnn32)c(OC)c1OC (configuration not stated)	57*	0
CCc1nnc(NC(=O)c2ccc(S(=O)(=O)N(C)C)cc2)o1	24	-4
Cc1ccc(NC(=O)Cn2nc(C(F)(F)F)c(Cl)c2C)cc1C	3	-2
CCCCC(=O)NC(c1ccco1)c1cc(Cl)c2cccnc2c1O (configuration not stated)	66*	-1
COCOCCn1cc(CN2CCS(=O)(=O)N(Cc3ccc(-c4ccc(Cl)cc4)cc3)C(C(C)C)C2=O)nn1 (configuration not stated)	42	-29
Cc1ccccc1-n1nc2c(c1NC(=O)C1CCCCC1)CSC2	52*	-15
COCCNC(=O)c1ccc(C(C)C)cc1	0	67*
SMILES	mHTT-CaM PPI inh	Pf apPOL inh
CC(C)C[C@H](CO)N(Cc1ccccc1)S(=O)(=O)N(Cc1ccccc1)[C@@H](CO)CC(C)C	75*	-5
COc1ccc(C(=O)SC2=NCCS2)cc1OC	0	3
COc1ccccc1CNc1ccc(F)c(Cl)c1	-12	-3
CCCCC1=NN(C(=O)c2ccccc2Cl)C(O)(C(F)(F)F)C1 (configuration not stated)	-10	3
COc1ccc(C2C=C(c3ccc(Cl)cc3)Nc3ncnn32)c(OC)c1OC (configuration not stated)	89*	-3
C=CCOc1ccc(/C=C2/SC(=Nc3ccccc3)NC2=O)cc1OC	30	-7
CC1=C(C(=O)Nc2ccccn2)C(c2ccc(Cl)cc2)C2=C(CC(C)(C)CC2=O)N1 (configuration not stated)	4	-3
O=C(Cc1csc(NC(=O)c2ncccn2)n1)NCc1ccccc1Cl	98*	-18
COC(=O)COc1ccc2c(c1)OC(=Cc1cccc(Br)c1)C2=O	-1	-2
CC(C(=O)NCc1ccco1)C1CCN(S(=O)(=O)c2cccs2)CC1 (configuration not stated)	10	0
CCOC(=O)C(Oc1ccc2c(=O)c(-c3ccccc3OC)coc2c1)c1ccccc1 (configuration not stated)	58*!	-5
COc1ccccc1NC1OC(=O)c2ccccc21 (configuration not stated)	-1	-3
CN1C(=O)C2CCCCN2c2ccc(C(=O)N3CCC(Cc4ccccc4)CC3)cc21 (configuration not stated)	87*	2
Cc1ccccc1N1CCN(C(=O)C2CC(=O)N(CCc3ccccc3)C2)CC1 (configuration not stated)	14	-1
O=C(Nc1c2c(nn1-c1ccc(Oc3ccccc3)cc1)CSC2)C1CC1	56*	-10
O=C(Cn1cnc([N+](=O)[O-])n1)Nc1cc(Oc2cccc(Cl)c2)cc([N+](=O)[O-])c1	62*	3
CC1=NN(c2ccc(Cl)c(Cl)c2)C(=O)/C1=C/c1ccc(C)c([N+](=O)[O-])c1	12	0
Cn1ccnc1SC(=O)N1c2ccccc2Sc2ccccc21	11	-3
O=C(c1cc([N+](=O)[O-])ccc1N1CCCCC1)N1CCOCC1	6	0
COc1ccc(C)cc1Nc1nc(C)nc2sc(C)cc12	-7	-18
COc1ccc(C=Nc2ccc(C(N)=O)cc2)cc1O	-4	-1
Cc1cc(C)cc(-n2c(C)nc3cc(C(=O)NC(C)C)ccc32)c1	10	-15
COC(=O)c1ccc(NC(=O)Cc2csc(NC(=O)c3ncccn3)n2)cc1	98*	3
Cc1ccc(N2CC(C(=O)NCC(O)Cc3ccccc3)CC2=O)cc1C (configuration not stated)	-1	0
COc1ccc(CCNS(=O)(=O)c2ccc3[nH]c4c(c3c2)CCCC4)cc1OC	47	-4
SMILES	mHTT-CaM PPI inh	Pf apPOL inh
COc1ccc(-c2nc3ccccn3c2NC(=O)CC(C)(C)C)cc1	19	-4
CCCCN(CC)S(=O)(=O)c1ccc2oc(C(=O)O)c(C)c2c1	-4	2
COc1cccc(Oc2c(C(F)(F)F)oc3c(CN(C)C)c(O)ccc3c2=O)c1	-3	-7
COc1ccc(CC(=O)N2CCCC2c2nc(-c3ccccc3C)no2)cc1 (configuration not stated)	15	-2
Cc1cc(C)nc(NS(=O)(=O)c2ccc(NC(=O)CSc3ncn[nH]3)cc2)n1	-2	62*
COc1cccc(-c2cc(C(=O)N3CCN(c4ccccc4F)CC3)n(C)n2)c1	20	-9
COc1ccc(C2=N/C(=C3/OC(=O)c4ccccc43)C(=O)O2)cc1	-2	5
O=C(CSCCSCC(=O)c1ccc(F)cc1)c1ccc(F)cc1	x	-5
COc1cc(C#CC(C)(C)O)c(OC)cc1C#CC(C)(C)O	6	-6
COc1ccccc1Cc1noc(C2CN(C(=O)c3ccco3)C2)n1	-20	-6
CCCOc1ccc(C(=O)Nc2ccccc2C)cc1	-7	90*
Cc1cccc(C(=O)Nc2c3c(nn2-c2ccc([N+](=O)[O-])cc2)CSC3)c1	19	-6
COc1ccc(-c2[nH]ncc2-c2cnc(C)s2)c(O)c1	7	-18
